CtBP-E1A blk = CtBP/E1A binding inhibition | activity change, % (concentration not given with the values) | AID 651724 | 340,000 tested, 0.49% active | AlphaScreen GST-E1A/His-CtBP binding, 1536-well; hits give low values; in the data active = activity change below about -65%; inconclusive = mostly about -30% to -63%
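Steps: dispense buffer (Tris pH 8.0, NaCl 300 mM, TCEP 1 mM, BSA, Tween 20); add 5X protein mix (GST-E1A, His-CtBP, 125 nM each); pin 23 nL compound; 2 h at 37 °C, dark; add 5X beads (50 ug/mL); 1 h; read.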
Six1-Eya2 blk = inhibitors of human Six1/Eya2 interaction. AlphaScreen GST-Six1/His-Eya2 binding, biochemical; hits give low values. activity change, % (test concentration not listed). 360,000 tested, 0.56% active; in the data active = activity change below about -65%; inconclusive = mostly about -30% to -63%
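AlphaScreen with GST-Six1 and His-Eya2 (5X mix: 250 nM and 500 nM), glutathione donor and nickel acceptor beads; buffer 50 mM Tris pH 8.0, 300 mM NaCl, 1 mM TCEP; 1 h at 37 C in the dark.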
HP1b chromo inh = blocks HP1-beta chromodomain binding to methylated histone tails; P83916; AlphaScreen HP1-beta / biotin-H3K9me3 peptide binding; Potency, µM (top dose mostly 114 µM), most hits filed as inhibitors; 390,000 tested, 0.56% active; also: nearly all actives have a fitted effect of over 70% in size
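Compound inhibition of the preformed complex between 50 nM HP1-beta and 50 nM biotinylated H3K9me3 peptide was read by AlphaScreen. Buffer was PBS pH 7.4 with 0.01% Tween-20. Incubations ran 30 min at room temperature, with 10 ug/mL donor/acceptor beads.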
JMJD2A Tudor inh = blocks the human JMJD2A Tudor domain; O75164; AlphaScreen JMJD2A-Tudor / H3K4me3 peptide binding; Potency, µM (doses to about 114 µM), usual class: inhibitors; 390,000 tested, 4.4% active; also: nearly all actives have a fitted effect of over 50% in size
TDP1 block = inhibitors of human tyrosyl-DNA phosphodiesterase TDP1. Q9NUW8. recombinant TDP1, AlphaScreen DNA substrate cleavage. Potency, µM (top dose mostly 130 µM), hits mostly inhibitors. 350,000 tested, 0.28% active; also: nearly all actives have a fitted effect of over 40% in size
Target sequence (Q9NUW8 whole entry, looked up): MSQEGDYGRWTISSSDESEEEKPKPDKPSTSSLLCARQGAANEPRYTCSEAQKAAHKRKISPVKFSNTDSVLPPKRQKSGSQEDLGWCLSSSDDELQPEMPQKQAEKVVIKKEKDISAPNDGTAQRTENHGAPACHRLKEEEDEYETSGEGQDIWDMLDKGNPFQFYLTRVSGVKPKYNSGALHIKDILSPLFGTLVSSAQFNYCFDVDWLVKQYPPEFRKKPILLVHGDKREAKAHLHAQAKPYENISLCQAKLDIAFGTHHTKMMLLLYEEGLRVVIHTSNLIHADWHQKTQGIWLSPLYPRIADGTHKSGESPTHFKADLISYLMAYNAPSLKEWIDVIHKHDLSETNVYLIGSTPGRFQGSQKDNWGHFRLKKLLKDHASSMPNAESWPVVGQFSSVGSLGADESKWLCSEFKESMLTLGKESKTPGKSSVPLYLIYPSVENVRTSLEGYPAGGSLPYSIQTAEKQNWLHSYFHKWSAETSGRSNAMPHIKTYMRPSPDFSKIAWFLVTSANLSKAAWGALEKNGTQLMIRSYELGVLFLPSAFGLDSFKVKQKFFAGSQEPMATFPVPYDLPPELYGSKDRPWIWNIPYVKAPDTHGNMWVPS
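Signal: AlphaScreen proximity between streptavidin donor and anti-FITC acceptor beads on intact substrate. Reaction: Tdp1 1 nM, substrate 15 nM final, 5 min RT after 15 min compound preincubation.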
BAZ2B block = inhibitors of human BAZ2B bromodomain; AID 504333; Potency, µM (titrated, usually from 114 µM), usual class: inhibitors; AlphaScreen BAZ2B-H3K14Ac peptide displacement; 360,000 tested, 4.4% active; also: nearly all actives have a fitted effect of over 60% in size
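Inhibition is scored as reduced AlphaScreen emission. The BAZ2B/b-H3(5-23)K14Ac complex (50 nM each) in PBS pH 7.4, 0.01% Tween-20 meets compound (up to 110 uM) for 30 min at RT before bead addition.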
Hits are given with their value; 0 = inactive; ? = inconclusive; - = no result shown; ! = not confirmed by another sample; [ ] = another dose, or the depositor's remark. A selection: hits, their analogues and other compounds. The true share with any hit is near 5.3%. Unless noted, calls follow the shape of the dose curve; as a rule, active = well fitted inhibition curve with a large enough effect; inconclusive = small, poorly fitted or top-dose-only effect; inactive = no such curve, though single readings can be large or run the other way.

SMILES | CtBP-E1A blk | Six1-Eya2 blk | HP1b chromo inh | JMJD2A Tudor inh | TDP1 block | BAZ2B block
COC(=O)Cn1c(=O)c2c(nc3n2CCN3c2ccc(F)cc2)n(C)c1=O | - | - | 0 | 0 | 0 | 0
O=C(CN1CCN(c2ccc(O)cc2)CC1)Nc1cc(S(=O)(=O)N2CCCCC2)ccc1Cl | 0 | 0 | 50.1µM | ? | 0 | -
COc1ccc(N/C=C/c2nc(SC)nnc2C)cc1 | -85 | -72 | 0 | 0 | 0 | 0
Cc1ccc(C(C)C)cc2c(C)ccc1-2 | 0 | ? | 22.4µM | 28.2µM | 0 | -
Cc1nn(CC(=O)Nc2ccccc2C(F)(F)F)c(=O)c2cccn12 | - | 0 | ? | 8.9µM! | 0 | 22µM!
O=C1OC(c2ccc3ccccc3c2O)(c2ccc3ccccc3c2O)c2ccccc21 | 0 | 0 | ? | 32µM | - | -
CCOc1cccc(/C=N/N2CCN(c3ccc(Cl)cc3)CC2)c1O | 0 | 0 | 0 | 0 | - | ?
O=C1c2ccccc2-c2onc3c(Br)cc(NC4CCCCC4)c1c23 | - | - | 0 | 0 | 0 | 0
C=CCOc1ccccc1CN1CCCCCC1 | 0 | 0 | ? | 1.4µM | - | ?
O=C(O)C(Cc1ccccc1)N1C(=O)/C(=C/c2cccnc2)SC1=S (stereo unspecified) | 0 | 0 | 0 | 16µM | 0 | 0
Cc1cc(C)c(C)c(OCCCN(C)C)c1 | 0 | 0 | ? | 20µM | 0 | 0
COc1ccc2[nH]c(O)c(N=NC(=O)c3ccc(NS(=O)(=O)c4cccs4)cc3)c2c1 | 0 | ? | 0 | ? | 0 | 50µM
Cc1ccc(/C=C/c2onc(C)c2S(=O)(=O)N2CCC(C(=O)NCc3ccc(OC(C)C)cc3)CC2)cc1 | - | - | 0 | 0 | 0 | 0
Cc1ccc(C)c(N2CCN(C(=O)Cn3c(C)c4cnn(-c5ccccc5)c(=O)c4c3C)CC2)c1 | - | - | 0 | ? | 0 | ?
C[C@@H](c1ccccc1)N1C(=O)[C@H]2[C@H]3[C@H](O)[C@H](O)C/C(=N/OCc4ccccc4)[C@H]3CC[C@@H]2C1=O | - | - | - | - | 0[21 µM] | -
CC(C)(C)c1ccc(-c2nc(C#N)c(NCc3ccncc3)o2)cc1 | 0 | 0 | 0 | 79µM | 0 | 79µM
CCOC(=O)C[n+]1c(C)sc2ccc(OC)cc21 | 0 | 0 | ? | 50.1µM | 0 | ?
CCOC(=O)c1ccc(NC(=O)CN2C(=O)C(C)SC(C)C2=O)cc1 (stereo unspecified) | - | 0 | 0 | 0 | 0 | 0
Cc1sc2ncnc(Nc3ccccc3)c2c1C | 0 | 0 | 0 | 0[11.4 µM] | 0 | 0
COc1ccc(N2CCN(c3ccnc4cc(Cl)ccc34)CC2)cc1 | 0 | 0 | 40µM | 35µM | 0 | 40µM
COc1ccccc1NC1=C(N2CCCCC2)C(=O)c2ccccc2C1=O | ? | ? | ? | 39.8µM | 0 | 31.6µM
CCS(=O)(=O)n1nc(-c2ccc(Cl)cc2)nc1SCc1ccccc1 | 0 | 0 | 0 | 40µM | 0 | 0
CCCCOC(=O)CCNc1n[nH]c(=O)[nH]c1=O | 0 | 0 | 0 | 0 | 0 | 0
C/C(=N\N=c1/scc(C)n1Cc1ccco1)c1cccc([N+](=O)[O-])c1 | 0 | ? | ? | 25.1µM | 0 | 10µM
CC1CC(C)CN(CC(C)(C)NS(=O)(=O)c2ccccc2)C1 (stereo unspecified) | 0 | 0 | ? | 22µM | 0 | 50µM
SMILES | CtBP-E1A blk | Six1-Eya2 blk | HP1b chromo inh | JMJD2A Tudor inh | TDP1 block | BAZ2B block
CCC(C)(C)C1CCC(=NNC(=S)Nc2cccnc2)CC1 (stereo unspecified) | 0 | 0 | 0 | 44.7µM | 0 | ?
COc1ccc(OC)c(NC(=O)CSc2nnc(CNC(=O)COc3ccc(Cl)cc3)o2)c1 | 0 | 0 | 0 | 0 | 0 | ?
O=C(NC1CCCCC1)c1cc(-c2ccco2)on1 | 0 | 0 | 0 | 0 | 0 | 0
CN1c2ccccc2C(C)(C)C12C=Nc1c(cc(N3CCOCC3)c3ccccc13)O2 (stereo unspecified) | 0 | 0 | 0 | ? | 0 | ?
Cc1ccc(Cl)cc1NC(=O)Cn1c(=O)cc(C)c2c(C)nn(C)c21 | - | - | 0 | ? | 0 | 0
Cc1ccc(CCNC(=O)c2ccc(CSCc3ccc(C)cc3)o2)cc1 | - | - | 0 | 0 | 0 | 0
COc1cc(-c2nc3nc[nH]n3c2Nc2ccc(C(C)C)cc2)ccc1O | - | - | ? | ? | 0 | 0
NC(=S)C1COc2ccccc2O1 (stereo unspecified) | 0 | 0 | 0 | 0 | 0 | 0
CCOC(=O)c1c(-c2ccccc2)csc1NC(=O)c1cc(-c2cccc(OC)c2)on1 | - | - | 0 | 0 | 0 | 0
Cc1ccc(S(=O)(=O)NNC(=O)c2sc(NS(=O)(=O)c3ccccc3)nc2C)cc1 | 0 | 0 | 0 | 0 | - | 0
O=[N+]([O-])c1ccc(N2CCCC2)cc1N1CCCC1 | ? | ? | 15.8µM | 44.7µM | 0 | 25.1µM
O=[N+]([O-])c1ccc(Cl)c2c1C1C=CCC1C(c1ccccn1)N2 (stereo unspecified) | 0 | ? | ? | 39.8µM | 0 | 44.7µM
CN1c2ccccc2C(C)(C)C12C=Cc1cc(O)ccc1O2 (stereo unspecified) | 0 | 0 | ? | 45µM | 0 | 45µM
CCCCCn1c(C)c2c(OCC)cccc(=O)c2c1C | - | 0 | 0 | 0 | 0 | ?
O=C(CCn1c(=O)c2cccn2c2cccnc21)NCc1ccccc1F | - | - | 0 | 0 | 0 | 0
